Measured values as given in PubChem BioAssay (NCI).
About 79,000 compounds went through this panel and 15% of them were active in at least one assay; those are over-represented in the sample as a whole. Activity calls are given as the source filed them. Rule as the data show it: active = growth inhibition above about 70%; inactive = the rest.

Legend:
[1] = NCI Yeast Anticancer Drug Screen. Data for the wt2 strain (AID 169);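 also: 0% = growth of vehicle-treated yeast cultures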; conditions: S. cerevisiae wt2 strain growth inhibition, hits give high values
Method in brief: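 Yeast cells were exposed to test compounds, and growth inhibition was measured relative to vehicle-treated controls.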

[2] = NCI Yeast Anticancer Drug Screen. Data for the mlh1 strain (AID 171);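 also: 0% = growth of vehicle-treated control cultures of the same strain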; conditions: S. cerevisiae mlh1 strain growth inhibition, hits give high values
Method in brief: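 Yeast carrying a defined genetic alteration in DNA damage repair or cell cycle control were exposed to test compounds. Growth inhibition was measured relative to vehicle-treated controls.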

[3] = NCI Yeast Anticancer Drug Screen. Data for the sgs1 strain (AID 173);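 also: 0% = growth of vehicle-only control cultures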; conditions: S. cerevisiae sgs1 mutant, hits give high values
Method in brief: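 Yeast mutant strains carrying defined defects in DNA damage repair or cell cycle control were exposed to test compounds. Growth inhibition was scored against vehicle-treated controls.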

[4] = NCI Yeast Anticancer Drug Screen. Data for the mlh1 rad18 strain (AID 175); conditions: S. cerevisiae mlh1 rad18 strain growth inhibition, hits give high values
Method in brief: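 Growth inhibition of the yeast strain was measured after compound exposure and expressed relative to vehicle-treated controls. The strain carries defined defects in DNA damage repair.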

[5] = NCI Yeast Anticancer Drug Screen. Data for the rad18 strain (AID 177); conditions: S. cerevisiae rad18 mutant growth inhibition, hits give high values
Method in brief: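 Yeast carrying a defined DNA damage repair alteration were exposed to compounds. Growth inhibition was expressed relative to vehicle-treated controls.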

[6] = NCI Yeast Anticancer Drug Screen. Data for the rad52 strain (AID 147);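 also: 0% = growth of vehicle-treated control cultures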; conditions: S. cerevisiae rad52 mutant growth inhibition, hits give high values
Method in brief: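 Yeast strain carrying a DNA damage repair alteration was exposed to test compounds. Growth inhibition was measured relative to vehicle-treated controls.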

[7] = NCI Yeast Anticancer Drug Screen. Data for the wt1 strain (AID 149);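 also: 0% = growth of vehicle-treated wt1 cultures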; conditions: S. cerevisiae wt1 strain (SPY 50644) growth inhibition, hits give high values
Method in brief: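 Yeast wt1 strain exposed to compounds; growth inhibition measured relative to vehicle-treated controls.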

[8] = NCI Yeast Anticancer Drug Screen. Data for the rad50EPP+ strain (AID 151);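 also: 0% = growth of vehicle-treated control cultures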; conditions: S. cerevisiae rad50 mutant strain, hits give high values
Method in brief: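 Yeast strain carrying rad50 alteration (rad50EPP+) exposed to compounds; growth inhibition measured relative to vehicle-treated controls.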

[9] = NCI Yeast Anticancer Drug Screen. Data for the mgt1 strain (AID 153); conditions: S. cerevisiae mgt1 mutant growth inhibition, hits give high values
Method in brief: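 Yeast mgt1 strain (DNA repair/cell-cycle alteration panel) exposed to compounds; growth inhibition measured relative to vehicle-treated controls.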

[10] = NCI Yeast Anticancer Drug Screen. Data for the rad50 strain (AID 155);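 also: 0% = growth of vehicle-only cultures of the same strain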; conditions: S. cerevisiae rad50 strain growth inhibition, hits give high values
Method in brief: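 Yeast carrying a defined DNA repair defect were exposed to test compounds, and growth was compared with vehicle-treated controls to give percent inhibition.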

[11] = NCI Yeast Anticancer Drug Screen. Data for the mec2-1 strain (AID 157); conditions: S. cerevisiae mec2-1 strain, hits give high values
Method in brief: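 mec2-1 yeast strain, carrying an alteration in DNA damage repair or cell cycle control, was exposed to compounds; growth inhibition was measured relative to vehicle-treated controls.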

[12] = NCI Yeast Anticancer Drug Screen. Data for the rad14 strain (AID 159);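 also: 0% = growth of vehicle-treated control cultures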; conditions: S. cerevisiae rad14 strain growth inhibition, hits give high values
Method in brief: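 Yeast cells carrying a defined DNA-repair defect were exposed to compounds, and growth inhibition was calculated relative to vehicle-treated control cultures.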

[13] = NCI Yeast Anticancer Drug Screen. Data for the sgs1 mgt1 strain (AID 161);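 also: 0% = growth of cultures given vehicle only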; conditions: S. cerevisiae sgs1 mgt1 strain, hits give high values
Method in brief: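 Compounds are added to genetically altered yeast, and growth is compared with cultures given vehicle alone to give percent inhibition.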

[14] = NCI Yeast Anticancer Drug Screen. Data for the CLN2oe strain (AID 163);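 also: 0% = growth of vehicle-only control cultures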; conditions: S. cerevisiae CLN2oe strain, hits give high values
Method in brief: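 Yeast cells carrying a defined cell-cycle control alteration were exposed to test compounds. Growth inhibition was scored against vehicle-treated control cultures.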

[15] = NCI Yeast Anticancer Drug Screen. Data for the cln2 rad14 strain (AID 165);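 also: 0% = growth equal to vehicle treated cultures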; conditions: S. cerevisiae cln2 rad14 strain, hits give high values
Method in brief: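 Yeast carrying cln2 and rad14 alterations (cell cycle control and DNA damage repair) were exposed to compounds. Growth inhibition was measured against vehicle-treated controls.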

[16] = NCI Yeast Anticancer Drug Screen. Data for the bub3 strain (AID 167); conditions: S. cerevisiae bub3 mutant strain, hits give high values
Method in brief: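 Compounds were applied to a genetically altered yeast strain carrying a cell-cycle control defect. Growth inhibition was scored against vehicle-treated controls.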

[17] = at 5.0 µM (retest, dose inferred, filed as 0.5)
[18] = at 50.0 µM (retest, dose inferred, filed as 5.0)

Measured: growth inhibition

N#CN1C2CCC1CC(=O)C2
active: [4]; [17] 75% | [4]; [18] 100%
inactive: [1]; at 1.2 µM -18% | [1]; at 3.7 µM -16% | [1]; at 11.0 µM -19% | [1]; at 33.0 µM -22% | [1]; at 100.0 µM -25% | [2]; at 1.2 µM -19% | [2]; at 3.7 µM -11% | [2]; at 11.0 µM -13% | [2]; at 33.0 µM -16% | [2]; at 100.0 µM -21% | [3]; at 1.2 µM -17% | [3]; at 3.7 µM -20% | [3]; at 11.0 µM -12% | [3]; at 33.0 µM -23% | [3]; at 100.0 µM -24% | [4]; at 50.0 µM 62.1% | [5]; at 1.2 µM -10% | [5]; at 3.7 µM -15% | [5]; at 11.0 µM -22% | [5]; at 33.0 µM -21% | [5]; at 100.0 µM -9%

NC(=NCc1ccccc1)N/N=C\c1ccnc2ccccc12
active: [9]; at 100.0 µM 76% | [13]; [18] 75% | [14]; at 100.0 µM 70%
inactive: [6]; at 1.2 µM 0% | [6]; at 3.7 µM -3% | [6]; at 11.0 µM 0% | [6]; at 33.0 µM 0% | [6]; at 100.0 µM 32% | [7]; at 1.2 µM -1% | [7]; at 3.7 µM -1% | [7]; at 11.0 µM -2% | [7]; at 33.0 µM 0% | [7]; at 100.0 µM 2% | [8]; at 1.2 µM -2% | [8]; at 3.7 µM 0% | [8]; at 11.0 µM 1% | [8]; at 33.0 µM 1% | [8]; at 100.0 µM 4% | [9]; at 1.2 µM -4% | [9]; at 3.7 µM -3% | [9]; at 11.0 µM 0% | [9]; at 33.0 µM 3% | [10]; at 1.2 µM 1% | [10]; at 3.7 µM 2% | [10]; [17] -2% | [10]; at 11.0 µM 4% | [10]; at 33.0 µM 7% | [10]; [18] 46% | [10]; at 50.0 µM 36% | [10]; at 100.0 µM 39% | [11]; at 1.2 µM -1% | [11]; at 3.7 µM 0% | [11]; [17] 2% | [11]; at 11.0 µM -1% | [11]; at 33.0 µM 7% | [11]; [18] 56% | [11]; at 50.0 µM 48.8% | [11]; at 100.0 µM 27% | [12]; at 1.2 µM 0% | [12]; at 3.7 µM 3% | [12]; at 11.0 µM 12% | [12]; at 33.0 µM 36% | [12]; at 100.0 µM 61% | [13]; [17] -6% | [13]; at 50.0 µM 66.3% | [14]; at 1.2 µM -6% | [14]; at 3.7 µM -6% | [14]; at 11.0 µM 1% | [14]; at 33.0 µM 22% | [15]; [17] 9% | [15]; [18] 62% | [15]; at 50.0 µM 21.1% | [16]; at 1.2 µM 0% | [16]; at 3.7 µM 0% | [16]; [17] -5% | [16]; at 11.0 µM 1% | [16]; at 33.0 µM 13% | [16]; [18] 60% | [16]; at 50.0 µM 22.4% | [16]; at 100.0 µM 56% | [1]; at 1.2 µM -2% | [1]; at 3.7 µM -3% | [1]; at 11.0 µM -1% | [1]; at 33.0 µM -1% | [1]; at 100.0 µM 38% | [2]; at 1.2 µM -2% | [2]; at 3.7 µM -1% | [2]; at 11.0 µM 2% | [2]; at 33.0 µM 10% | [2]; at 100.0 µM 52% | [3]; at 1.2 µM -1% | [3]; at 3.7 µM 0% | [3]; at 11.0 µM 1% | [3]; at 33.0 µM 13% | [3]; at 100.0 µM 61% | [4]; [17] 3% | [4]; [18] -21% | [4]; at 50.0 µM 44.4% | [5]; at 1.2 µM -2% | [5]; at 3.7 µM -3% | [5]; at 11.0 µM 0% | [5]; at 33.0 µM 5% | [5]; at 100.0 µM 28%
